Laboratory results as given in PubChem BioAssay (Tox21).
Where “and” joins values, the source holds several entries; their conditions need not be identical. Equal entries are not always repeated. Records with an inconclusive call do not appear. Entries that show only a call come without a potency. Where a structure was tested more than once in an assay, its records may differ in their call. Calls of active or inactive are those of the source. Unless noted, calls follow the shape of the dose curve; as a rule, active = well fitted curve in the direction sought with a large enough effect in the repeat runs; inconclusive = weak or mixed curves; inactive = no such curve, though single readings can be large; an effect the other way counts as inactive or inconclusive.

Assays:
[1] = target: Acetylcholinesterase (Homo sapiens) (UniProt P22303); test: Acetylcholinesterase (AChE) small molecule antagonists: enzyme-based qHTS assay (AID 1347397; calls by dose curve; also: nearly all actives have a fitted effect of over 55% in size); settings: Potency: AChE enzyme activity inhibition
Summary of the method: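 rhAChE 50 mU/mL (dispensed) + cpd or DMSO, 30 min RT; add DTNB/acetylthiocholine cocktail, 10 min RT; colorimetric thiocholine readout. qHTS, 1536-well format.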

[2] = target: Acetylcholinesterase (Homo sapiens) (UniProt P22303); test: Acetylcholinesterase (AChE) small molecule antagonists: fluorescence cell-based qHTS assay (AID 1347398; calls by dose curve; also: nearly all actives have a fitted effect of over 50% in size); settings: Potency: AChE activity
Summary of the method: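 Read-out is Thiolite Green fluorescence at Ex/Em = 490/520 nm, formed by reaction with thiocholine released when cellular AChE in SH-SY5Y cells hydrolyzes acetylthiocholine. Compounds were preincubated 30 min at 37 C before substrate.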

[3] = target: Acetylcholinesterase (Homo sapiens) (UniProt P22303); test: Acetylcholinesterase (AChE) small molecule antagonists: enzyme-based qHTS assay with human liver microsomes (AID 1347399; calls by dose curve; also: nearly all actives have a fitted effect of over 60% in size); settings: Potency: qHTS inhibition
Summary of the method: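 Recombinant human AChE (50 mU/mL in the enzyme mix) and human liver microsomes (0.25 mg/mL final) were preincubated with compound and NADPH (0.25 mg/mL final) for 30 min at 37 C. Acetylthiocholine/DTNB was then added; thiocholine was read colorimetrically after 10 min at room temperature.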

[4] = target: Cytochrome P450 2D6 (Homo sapiens) (UniProt P10635); test: Cytochrome P450 Family 2 Subfamily D Member 6 (CYP2D6) small molecule antagonists: luciferase reporter qHTS assay (AID 1671196); also: nearly all actives have a fitted effect of over 50% in size
Summary of the method: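 Inhibition of CYP2D6 was gauged by loss of luminescence, since light produced tracks the luciferin generated from a proluciferin substrate. A 10 min room-temperature preincubation preceded 1 h NADPH-supported turnover.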

[5] = target: Cytochrome P450 2C19 (Homo sapiens) (UniProt P33261); test: Cytochrome P450 Family 2 Subfamily C Member 19 (CYP2C19) small molecule antagonists: luciferase reporter qHTS assay (AID 1671197); also: nearly all actives have a fitted effect of over 65% in size
Summary of the method: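 P450-Glo CYP2C19 system: enzyme-substrate mix with compound 10 min at room temperature, then NADPH regeneration solution, 1 h at 37C. Proluciferin-to-luciferin conversion detected by luminescence after 20 min with detection reagent; ketoconazole as positive control.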

[6] = target: Cytochrome P450 2C9 (Homo sapiens) (UniProt P11712); test: Cytochrome P450 Family 2 Subfamily C Member 9 (CYP2C9) small molecule antagonists: luciferase reporter qHTS assay (AID 1671198); also: nearly all actives have a fitted effect of over 50% in size
Summary of the method: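 Enzyme-substrate mix preincubated with compound 10 min at room temperature; reaction started with NADPH regeneration solution, 1 h 37C. Luminescent luciferin product read after 20 min detection reagent.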

[7] = target: Cytochrome P450 1A2 (Homo sapiens) (UniProt P05177); test: Cytochrome P450 Family 1 Subfamily A Member 2 (CYP1A2) small molecule antagonists: luciferase reporter qHTS assay (AID 1671199); also: nearly all actives have a fitted effect of over 50% in size
Summary of the method: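 Signal from luciferin formed by CYP1A2 from a proluciferin substrate is read as luminescence, expressed in relative luminescence units. Compounds sit with enzyme 10 min, NADPH-driven reaction runs 1 h, all at room temperature.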

[8] = target: Voltage-gated inwardly rectifying potassium channel KCNH2 (Homo sapiens) (UniProt Q12809); test: Human Ether-a-go-go-Related Gene (hERG) channel small molecule antagonists: fluorescence cell-based qHTS assay (AID 1671200); also: nearly all actives have a fitted effect of over 50% in size
Summary of the method: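 First, 1000 cells per well are seeded and cultured overnight at 37 C. Next, FluxOR II dye is loaded for 1 h at room temperature, protected from light. After 10 more minutes, stimulus is added and fluorescence is read.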

[9] = target: Cytochrome P450 3A4 (Homo sapiens) (UniProt P08684); test: Cytochrome P450 Family 3 Subfamily A Member 4 (CYP3A4) small molecule antagonists: luciferase reporter qHTS assay (AID 1671201); also: nearly all actives have a fitted effect of over 50% in size
Summary of the method: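 Enzyme and proluciferin substrate are mixed with test chemicals for 10 min, then NADPH regeneration system drives turnover for 1 h at room temperature. A detection reagent halts the reaction; luminescence after 20 min gives relative activity.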
Potency is read from the fitted curve at half-maximal effect.

Sequence of Cytochrome P450 1A2 (Homo sapiens) (P05177 whole entry, looked up): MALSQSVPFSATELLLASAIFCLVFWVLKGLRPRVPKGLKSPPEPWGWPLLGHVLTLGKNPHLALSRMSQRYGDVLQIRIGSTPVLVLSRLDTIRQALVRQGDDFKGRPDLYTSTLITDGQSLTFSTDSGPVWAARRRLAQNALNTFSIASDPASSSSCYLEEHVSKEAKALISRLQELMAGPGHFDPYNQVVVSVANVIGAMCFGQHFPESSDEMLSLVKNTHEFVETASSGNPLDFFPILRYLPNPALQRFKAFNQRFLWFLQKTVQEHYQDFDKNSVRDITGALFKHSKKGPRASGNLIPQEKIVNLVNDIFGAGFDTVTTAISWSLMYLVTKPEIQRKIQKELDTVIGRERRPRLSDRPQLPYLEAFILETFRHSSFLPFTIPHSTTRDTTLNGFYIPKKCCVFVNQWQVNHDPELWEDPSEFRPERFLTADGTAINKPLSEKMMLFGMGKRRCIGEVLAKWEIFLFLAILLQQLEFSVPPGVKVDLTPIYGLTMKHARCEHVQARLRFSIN
Sequence of Cytochrome P450 2C9 (Homo sapiens) (P11712 whole entry, looked up): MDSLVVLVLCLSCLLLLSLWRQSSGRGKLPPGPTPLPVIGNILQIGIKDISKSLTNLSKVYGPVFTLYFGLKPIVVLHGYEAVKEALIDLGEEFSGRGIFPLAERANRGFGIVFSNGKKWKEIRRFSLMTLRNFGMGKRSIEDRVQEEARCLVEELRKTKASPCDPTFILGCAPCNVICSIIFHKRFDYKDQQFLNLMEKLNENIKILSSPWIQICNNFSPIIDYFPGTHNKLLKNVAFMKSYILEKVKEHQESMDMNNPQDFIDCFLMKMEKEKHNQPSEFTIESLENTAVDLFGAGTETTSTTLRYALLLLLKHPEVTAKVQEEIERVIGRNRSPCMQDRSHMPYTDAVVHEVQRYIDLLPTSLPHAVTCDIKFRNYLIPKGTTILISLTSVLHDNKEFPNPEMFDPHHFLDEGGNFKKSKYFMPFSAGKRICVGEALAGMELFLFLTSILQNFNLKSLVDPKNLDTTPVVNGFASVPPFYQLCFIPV
Sequence of Cytochrome P450 2C19 (Homo sapiens) (P33261 whole entry, looked up): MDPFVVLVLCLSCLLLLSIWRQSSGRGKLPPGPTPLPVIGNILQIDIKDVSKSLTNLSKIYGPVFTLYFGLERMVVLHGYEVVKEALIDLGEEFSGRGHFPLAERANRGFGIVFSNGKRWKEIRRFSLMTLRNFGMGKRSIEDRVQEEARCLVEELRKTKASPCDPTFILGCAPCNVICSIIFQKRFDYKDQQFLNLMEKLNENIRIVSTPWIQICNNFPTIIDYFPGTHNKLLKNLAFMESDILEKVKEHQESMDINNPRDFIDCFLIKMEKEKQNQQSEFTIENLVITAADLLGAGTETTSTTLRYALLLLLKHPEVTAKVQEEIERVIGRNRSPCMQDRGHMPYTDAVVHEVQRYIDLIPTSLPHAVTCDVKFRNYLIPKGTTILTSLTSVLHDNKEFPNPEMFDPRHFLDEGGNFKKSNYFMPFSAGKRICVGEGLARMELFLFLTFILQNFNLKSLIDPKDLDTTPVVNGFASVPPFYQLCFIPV
Sequence of Acetylcholinesterase (Homo sapiens) (P22303 whole entry, looked up): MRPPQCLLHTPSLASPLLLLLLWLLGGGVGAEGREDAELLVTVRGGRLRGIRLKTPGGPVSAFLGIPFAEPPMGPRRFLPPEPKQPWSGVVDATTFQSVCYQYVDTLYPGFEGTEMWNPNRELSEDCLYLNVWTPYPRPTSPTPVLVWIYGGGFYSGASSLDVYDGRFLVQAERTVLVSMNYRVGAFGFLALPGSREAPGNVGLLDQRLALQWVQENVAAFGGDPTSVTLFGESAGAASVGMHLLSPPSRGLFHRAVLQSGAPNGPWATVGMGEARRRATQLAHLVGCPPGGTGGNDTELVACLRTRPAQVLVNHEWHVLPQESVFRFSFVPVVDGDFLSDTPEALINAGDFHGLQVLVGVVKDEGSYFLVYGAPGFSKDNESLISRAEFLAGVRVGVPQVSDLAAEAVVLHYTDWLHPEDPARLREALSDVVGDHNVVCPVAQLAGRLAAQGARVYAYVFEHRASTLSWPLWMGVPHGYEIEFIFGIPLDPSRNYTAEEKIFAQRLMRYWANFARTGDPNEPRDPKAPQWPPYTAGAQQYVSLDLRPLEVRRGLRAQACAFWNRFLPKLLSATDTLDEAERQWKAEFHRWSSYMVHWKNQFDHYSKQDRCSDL
Sequence of Cytochrome P450 3A4 (Homo sapiens) (P08684 whole entry, looked up): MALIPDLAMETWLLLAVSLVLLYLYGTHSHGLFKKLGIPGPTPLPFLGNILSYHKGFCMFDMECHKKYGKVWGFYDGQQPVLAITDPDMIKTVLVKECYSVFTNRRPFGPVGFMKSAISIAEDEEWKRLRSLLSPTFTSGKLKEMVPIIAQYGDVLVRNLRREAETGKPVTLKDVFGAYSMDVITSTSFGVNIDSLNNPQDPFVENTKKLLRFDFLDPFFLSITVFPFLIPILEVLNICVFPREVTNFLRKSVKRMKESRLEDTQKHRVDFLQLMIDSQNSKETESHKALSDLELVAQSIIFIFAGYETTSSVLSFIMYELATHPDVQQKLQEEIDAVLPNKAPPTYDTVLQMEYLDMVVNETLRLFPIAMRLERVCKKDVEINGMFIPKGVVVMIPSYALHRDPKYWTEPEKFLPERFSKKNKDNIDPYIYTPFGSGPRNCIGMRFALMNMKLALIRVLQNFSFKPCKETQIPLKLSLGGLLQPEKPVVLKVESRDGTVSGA
Sequence of Voltage-gated inwardly rectifying potassium channel KCNH2 (Homo sapiens) (Q12809 whole entry, looked up): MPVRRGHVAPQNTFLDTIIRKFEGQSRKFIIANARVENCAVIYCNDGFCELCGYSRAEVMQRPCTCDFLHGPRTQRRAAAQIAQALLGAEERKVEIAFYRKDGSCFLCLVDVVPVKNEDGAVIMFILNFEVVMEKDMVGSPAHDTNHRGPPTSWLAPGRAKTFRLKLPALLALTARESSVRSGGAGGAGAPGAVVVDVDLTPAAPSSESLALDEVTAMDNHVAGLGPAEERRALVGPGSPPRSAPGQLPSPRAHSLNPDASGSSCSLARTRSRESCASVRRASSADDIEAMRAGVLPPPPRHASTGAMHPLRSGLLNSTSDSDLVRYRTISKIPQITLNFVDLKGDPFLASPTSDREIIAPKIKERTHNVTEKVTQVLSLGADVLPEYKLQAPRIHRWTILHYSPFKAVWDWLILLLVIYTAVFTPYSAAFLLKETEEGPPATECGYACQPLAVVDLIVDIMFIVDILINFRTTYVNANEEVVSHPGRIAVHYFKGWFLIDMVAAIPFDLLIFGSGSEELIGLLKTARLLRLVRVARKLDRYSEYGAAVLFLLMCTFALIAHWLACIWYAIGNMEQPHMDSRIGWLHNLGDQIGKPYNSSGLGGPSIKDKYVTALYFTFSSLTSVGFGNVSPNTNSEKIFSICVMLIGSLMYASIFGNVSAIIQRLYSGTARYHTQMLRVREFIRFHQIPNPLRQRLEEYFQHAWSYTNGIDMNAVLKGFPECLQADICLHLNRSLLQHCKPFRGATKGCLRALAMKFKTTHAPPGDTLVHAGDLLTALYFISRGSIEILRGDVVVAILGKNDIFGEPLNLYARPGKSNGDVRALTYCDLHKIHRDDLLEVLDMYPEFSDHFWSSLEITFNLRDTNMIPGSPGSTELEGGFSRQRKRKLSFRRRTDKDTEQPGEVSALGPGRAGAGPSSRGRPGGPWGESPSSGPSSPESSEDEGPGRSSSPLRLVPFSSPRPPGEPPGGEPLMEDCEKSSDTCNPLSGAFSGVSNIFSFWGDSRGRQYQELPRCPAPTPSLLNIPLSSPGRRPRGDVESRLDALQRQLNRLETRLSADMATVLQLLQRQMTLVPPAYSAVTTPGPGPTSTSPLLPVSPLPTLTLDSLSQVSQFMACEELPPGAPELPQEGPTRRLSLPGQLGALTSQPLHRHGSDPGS
Sequence of Cytochrome P450 2D6 (Homo sapiens) (P10635 whole entry, looked up): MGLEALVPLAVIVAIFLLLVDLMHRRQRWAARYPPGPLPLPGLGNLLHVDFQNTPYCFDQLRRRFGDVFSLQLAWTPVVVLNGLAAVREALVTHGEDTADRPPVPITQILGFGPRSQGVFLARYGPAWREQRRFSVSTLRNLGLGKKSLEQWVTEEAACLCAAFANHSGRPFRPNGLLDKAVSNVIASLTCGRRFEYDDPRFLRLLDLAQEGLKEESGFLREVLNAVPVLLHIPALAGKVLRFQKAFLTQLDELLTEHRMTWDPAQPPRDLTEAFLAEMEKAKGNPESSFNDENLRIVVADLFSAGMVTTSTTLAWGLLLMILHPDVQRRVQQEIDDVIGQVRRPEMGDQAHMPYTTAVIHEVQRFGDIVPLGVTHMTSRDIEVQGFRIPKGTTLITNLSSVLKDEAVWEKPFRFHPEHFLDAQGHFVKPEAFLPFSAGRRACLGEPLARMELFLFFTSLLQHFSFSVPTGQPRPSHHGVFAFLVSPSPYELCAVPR

| SMILES | Potency [1] | Potency [2] | Potency [3] | Potency [4] | Potency [5] | Potency [6] | Potency [7] | Potency [8] | Potency [9] |
| --- | --- | --- | --- | --- | --- | --- | --- | --- | --- |
| c1cc(OCC2CO2)ccc1Cc1ccc(OCC2CO2)cc1 (stereo not drawn) | inactive | inactive | inactive | 16 µM (active) and 28.3 µM (active) | 8 µM (active) and 7.96 µM (active) | 35.7 µM (active) and 28.3 µM (active) | 71 µM (active) | inactive |  |
| CCC(=O)O[C@H]1CC[C@H]2[C@@H]3CCC4=CC(=O)CC[C@]4(C)[C@H]3CC[C@]12C | inactive | inactive | inactive | inactive | 17.8 µM (active) and inactive | 25.2 µM (active) and 30.9 µM (active) | inactive | 34.7 µM (active) | inactive |
| CCCCCCOC(=O)c1ccccc1C(=O)OCCCCCC | inactive | inactive | inactive | inactive | 20.4 µM (active) and 7.96 µM (active) | 25.7 µM (active) and 7.96 µM (active) | 22.9 µM (active) and 10 µM (active) | inactive |  |
| CN(C)c1ccc(C(=O)c2ccc(N(C)C)cc2)cc1 | inactive | inactive | inactive | inactive and 35.6 µM (active) | 8.85 µM (active) and 8.94 µM (active) | 31.7 µM (active) | 17.7 µM (active) and 14.2 µM (active) |  |  |
| CCCCCCCCC(=O)NCc1ccc(O)c(OC)c1 | inactive | inactive | inactive | 31.7 µM (active) and 17.4 µM (active) | 4.9 µM (active) | 2.52 µM (active) and 2.45 µM (active) | 31.7 µM (active) and 27.5 µM (active) | inactive |  |
| CCC(CC)Nc1c([N+](=O)[O-])cc(C)c(C)c1[N+](=O)[O-] | inactive | inactive | inactive | inactive | 36.1 µM (active) and 10 µM (active) | 32.1 µM (active) and 25.2 µM (active) | 28.6 µM (active) and 17.8 µM (active) | inactive |  |
| O=C(NC(=O)c1c(F)cccc1F)Nc1ccc(Cl)cc1 | inactive | inactive | inactive | inactive | inactive | inactive | 35.6 µM (active) | inactive | inactive |
| O=P(Oc1ccccc1)(Oc1ccccc1)Oc1ccccc1 | 7.06 µM (active) and 11.2 µM (active) | 2.51 µM (active) and 3.56 µM (active) | 35.4 µM (active) and 71 µM (active) | inactive | 2.81 µM (active) and 5.64 µM (active) | 6.3 µM (active) and 6.33 µM (active) | 9.98 µM (active) and 11.2 µM (active) | 21.8 µM (active) and 38.9 µM (active) | inactive |
| CCOP(=S)(OCC)O/N=C(\C#N)c1ccccc1 | 56.4 µM (active) | 39.9 µM (active) | 1.78 µM (active) and 1.55 µM (active) | 35.6 µM (active) | 224 nM (active) and 347 nM (active) | 2 µM (active) and 2.19 µM (active) | 1.42 µM (active) and 1.23 µM (active) | inactive |  |
| CC1(C)C(C=C(Cl)Cl)C1C(=O)OC(C#N)c1cccc(Oc2ccccc2)c1 (stereo not drawn) | inactive | inactive | inactive | inactive | 17.8 µM (active) and 24.5 µM (active) | 5.64 µM (active) and 12.3 µM (active) | inactive | inactive | inactive |
| CCc1cccc(CC)c1N(COC)C(=O)CCl | inactive | inactive | inactive | inactive | 9.71 µM (active) and 71 µM (active) | 30.7 µM (active) and 39.9 µM (active) | inactive | inactive |  |
| NNC(=S)NN | inactive | inactive | inactive | 65 µM (active) | 32.6 µM (active) and 39.9 µM (active) | 65 µM (active) | 41 µM (active) and 31.7 µM (active) |  |  |
| NCc1cccnc1 | inactive | inactive | inactive | inactive | 28.3 µM (active) and inactive | inactive | inactive | inactive | inactive |
| Oc1cc(Cl)c(Cl)cc1Cl | inactive | inactive | inactive | inactive | inactive | inactive | 22.3 µM (active) and 20 µM (active) and 22.4 µM (active) | inactive | inactive |
| Cc1cc(C)cc(C)c1 | inactive | inactive | inactive | inactive | inactive | inactive | inactive | inactive | inactive |
| COc1ccc(C=O)cc1 | inactive | inactive | inactive | inactive | inactive | inactive | inactive | inactive | inactive |
| CC(C)N(C(=O)SCC(Cl)=C(Cl)Cl)C(C)C | inactive | inactive | inactive | inactive | 35.1 µM (active) and 5.03 µM (active) | inactive and 31.7 µM (active) | inactive | 27.5 µM (active) | inactive |
| O=C(Nc1ccc(Br)cc1)c1cc(Br)cc(Br)c1O | inactive | inactive | inactive | 79.6 µM (active) and inactive | inactive | 35.5 µM (active) and 17.8 µM (active) and 15.5 µM (active) | 2.82 µM (active) and 35.6 µM (active) and 17.4 µM (active) | inactive |  |

| SMILES | Potency [1] | Potency [2] | Potency [3] | Potency [4] | Potency [5] | Potency [6] | Potency [7] | Potency [8] | Potency [9] |
| --- | --- | --- | --- | --- | --- | --- | --- | --- | --- |
| CN(C)C(=O)Nc1ccc(Cl)cc1 | inactive | inactive | inactive | 9.86 µM (active) | 7.83 µM (active) | inactive | 3.93 µM (active) and 3.99 µM (active) | inactive | inactive |
| Cc1ccc(N)c(N)c1 | inactive | inactive | inactive | 3.57 µM (active) and 17.8 µM (active) | 17.9 µM (active) and 31.7 µM (active) | 35.7 µM (active) and 20 µM (active) | 5.66 µM (active) and 20 µM (active) | inactive | 31.8 µM (active) and 31.7 µM (active) |
| CC(C)C(=O)OCC(C)(C)C(OC(=O)C(C)C)C(C)C (stereo not drawn) | inactive | inactive | inactive | 32 µM (active) and inactive | inactive | inactive | inactive | inactive | inactive |
| CCOc1cc(Oc2ccc(C(F)(F)F)cc2Cl)ccc1[N+](=O)[O-] | inactive | inactive | inactive | 2.27 µM (active) and 5.64 µM (active) | 5.7 µM (active) and 7.1 µM (active) | 4.53 µM (active) and 6.33 µM (active) | 20 µM (active) | inactive | inactive |
| OCC(O)CO | inactive | inactive | inactive | inactive | inactive | inactive | inactive | inactive | inactive |
| CC(O)CCO (stereo not drawn) | inactive | inactive | inactive | 32 µM (active) and inactive | inactive and 71 µM (active) | inactive | inactive | inactive | inactive |
| CCCCCCCCOC(=O)c1ccccc1C(=O)OCCCCCCCC | inactive | inactive | inactive | inactive | 50.1 µM (active) and inactive | 14.2 µM (active) |  |  |  |
| Nc1ccc(-c2ccccc2)cc1 | inactive | inactive | inactive | 35.6 µM (active) | 11.6 µM (active) and 11.2 µM (active) | 13 µM (active) and 12.6 µM (active) | 1.83 µM (active) and 6.33 µM (active) | inactive | 6.5 µM (active) and 20 µM (active) |
| CCCCC(CC)COC(=O)c1ccc(C(=O)OCC(CC)CCCC)c(C(=O)OCC(CC)CCCC)c1 (stereo not drawn) | inactive | inactive | inactive | inactive | inactive | inactive | inactive | inactive | inactive |
| C=CCc1ccc(OC)cc1 | inactive | inactive | inactive | 5.47 µM (active) and inactive | inactive | inactive |  |  |  |
| CNC(=O)N(C)c1nnc(C(C)(C)C)s1 | inactive | inactive | inactive | inactive | 39.9 µM (active) and inactive | inactive | 39.9 µM (active) | inactive | inactive |
| O=Cc1ccco1 | inactive | inactive | inactive | inactive | inactive | inactive | inactive | inactive | inactive |
| COP(=S)(OC)Oc1ccc([N+](=O)[O-])cc1 | inactive | inactive and 35.6 µM (active) | inactive | inactive and 35.6 µM (active) | 8.95 µM (active) and 2.52 µM (active) | 35.6 µM (active) and 12.6 µM (active) | 7.11 µM (active) and 2 µM (active) | inactive | 17.8 µM (active) |
| COP(=S)(OC)Oc1cc(Cl)c(Cl)cc1Cl | inactive | inactive | inactive | inactive | 19.9 µM (active) and 7.76 µM (active) | 9.95 µM (active) and 7.76 µM (active) | 15.8 µM (active) and 11 µM (active) |  |  |
| C=CCc1ccc2c(c1)OCO2 | inactive | inactive | inactive | inactive | inactive | inactive | 28.3 µM (active) | inactive | inactive |
| O=[N+]([O-])c1cccc2ccccc12 | inactive | inactive | inactive | inactive | inactive | inactive | 3.17 µM (active) and 3.99 µM (active) | inactive | inactive |
| c1ccc(N=Nc2ccccc2)cc1 | inactive | inactive | inactive | 14.4 µM (active) and inactive | inactive | inactive | 25.7 µM (active) and 10 µM (active) | inactive | inactive |
| CC(C)=CC1C(C(=O)OCc2coc(Cc3ccccc3)c2)C1(C)C (stereo not drawn) | inactive | inactive | inactive | inactive | 8.95 µM (active) and 6.32 µM (active) | 7.98 µM (active) and 3.55 µM (active) | 28.2 µM (active) |  |  |
